Screens as filed in PubChem BioAssay.
HCV inhibitor: qHTS Assay for Inhibitors of Hepatitis C Virus (HCV); hit rate 3.4% among 340,000; Potency, µM (top dose mostly 41.8 µM), usual class: inhibitors; AID 651820, 2012; Huh7.5.1 HCVcc-Cre infection, luciferase reporter, 44 h; active means well fitted inhibition curve with a large enough effect; inconclusive means small, poorly fitted or top-dose-only effect, or another doubt; inactive means no such curve, though single readings can be large or run the other way
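Seed cells (1,000/well) for 4 h; treat with compound and infect with HCVcc-Cre, moi about 0.5. Incubate 44 h, then detect luciferase activity.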
FMDV inh: High Throughput Screening for Foot and Mouth Disease Virus Antivirals | FMDV antiviral cell-based qHTS | Potency, µM (highest dose often 57.9 µM), actives largely listed as inhibitors | hit rate 1.2% among 410,000; calls by dose curve; tested in HEK293T cells; further: read-out not given here; nearly all actives have a fitted effect of over 45% in size
Shiga inhibitor: A qHTS for Small Molecule Inhibitors of Shiga Toxin | Vero cells, Shiga toxin protein synthesis inhibition reporter | inhibition, % at 38.7 µM | hit rate 9.2% among 290,000; in the data active means inhibition mostly above about 28%, no sharp cut-off; inactive means mostly below about 43%
Lassa entry inh: qHTS for Inhibitors of binding or entry into cells for Lassa Virus | Lassa virus pseudotype entry inhibition, cell reporter | hit rate 1.2% among 300,000 | Potency, µM (highest dose often 37.9 µM), actives largely listed as inhibitors | AID 540256, 2011; calls by dose curve; tested in HEK293 cells; further: nearly all actives have a fitted effect of over 50% in size
CHX counter: Cycloheximide Counterscreen for Small Molecule Inhibitors of Shiga Toxin; cell reporter, cycloheximide protein synthesis inhibition counterscreen; max response, %; hit rate 12% among 300,000; AID 2314, 2010; in the data active means max response mostly above about 13%, no sharp cut-off; inactive means mostly below about 14%; further: read at 38.3 µM for the half of the compounds with a filed dose
Marburg entry inh: qHTS for inhibitors of binding or entry into cells for Marburg Virus; Marburg virus pseudotyped entry inhibition, cell reporter; Potency, µM (titrated, usually from 37.8 µM), usual class: inhibitors; hit rate 1.8% among 300,000; AID 540276, 2011; calls by dose curve; tested in HEK293 cells
Numbers stand for hits; [ ] = dose if it differs, or a comment. Hits are enriched below; roughly 13% of the tested compounds scored in any of these assays.

What do the screens show for `CCOc1ccc(OCC(=O)Nc2ccc(N3CCCCC3)cc2)cc1`?
HCV inhibitor: inconclusive; FMDV inh: inactive; Shiga inhibitor: inactive; Lassa entry inh: inactive; CHX counter: inactive; Marburg entry inh: inactive

How did Cc1ccc(C2C(C#N)=C(N)Oc3n[nH]c(-c4cccnc4)c32)o1 (configuration not stated) do in these assays?
HCV inhibitor: inactive; FMDV inh: inactive; Shiga inhibitor: inactive; Lassa entry inh: inconclusive; CHX counter: inactive; Marburg entry inh: inactive

Results for COc1ccc(OC)c(/C(C)=N/Nc2ccc(C(=O)O)cc2)c1 ?
HCV inhibitor: inactive; FMDV inh: inactive; Shiga inhibitor: 55; Lassa entry inh: inactive; CHX counter: 38; Marburg entry inh: inactive

How did COc1ccc(/C=N/NC(=O)c2ccccc2OCc2ccccc2)c(OC)c1 do in these assays?
HCV inhibitor: 13µM; FMDV inh: inactive; Shiga inhibitor: 64; Lassa entry inh: inconclusive; CHX counter: 30; Marburg entry inh: inconclusive

Results for COc1ccc(OC)c(NC(=S)NCc2cccs2)c1 ?
HCV inhibitor: inactive; FMDV inh: inactive; Shiga inhibitor: inactive; Lassa entry inh: inactive; CHX counter: inactive; Marburg entry inh: inconclusive

Results for O=C(NCc1cccs1)c1nc(-c2cccs2)no1 ?
HCV inhibitor: inconclusive; FMDV inh: inactive; Shiga inhibitor: 66; CHX counter: 21

How did COc1ccc([C@@H](C)NC(=O)CCc2nnc(-c3cc(C)on3)o2)cc1 do in these assays?
HCV inhibitor: inactive; FMDV inh: inactive; Shiga inhibitor: inactive; Lassa entry inh: inactive; CHX counter: inactive; Marburg entry inh: inactive

Results for O=C(CCc1ccccc1)Nc1nc2c(F)cc(F)cc2s1 ?
HCV inhibitor: inactive; FMDV inh: inactive; Shiga inhibitor: 112.8; Lassa entry inh: inactive; CHX counter: 45.4; Marburg entry inh: inactive

What do the screens show for `COc1ccc2oc(=O)c(C(=O)NC(C)c3ccccc3)cc2c1` (configuration not stated)?
HCV inhibitor: inactive; FMDV inh: inactive; Shiga inhibitor: inactive; Lassa entry inh: inactive; CHX counter: 18; Marburg entry inh: inactive

Results for Oc1ccccc1/C=N/Nc1ccccc1 ?
HCV inhibitor: inactive; FMDV inh: inactive; Shiga inhibitor: 197; Lassa entry inh: inconclusive; CHX counter: 48; Marburg entry inh: inconclusive

What do the screens show for `Cc1nn(C)cc1/C=N\NC(=O)c1csc2c1CCCC2`?
HCV inhibitor: inactive; FMDV inh: inactive; Shiga inhibitor: 65; Lassa entry inh: inactive; CHX counter: 65; Marburg entry inh: inconclusive

Results for O=C1C(c2ccccc2)=[N+]([O-])c2ccccc21 ?
HCV inhibitor: 10µM; FMDV inh: inconclusive

What do the screens show for `c1ccc(Cn2nnc3c(N4CCN(Cc5ccc6c(c5)OCO6)CC4)ncnc32)cc1`?
HCV inhibitor: 7.1µM; FMDV inh: inconclusive; Shiga inhibitor: inactive; Lassa entry inh: inactive; CHX counter: inactive; Marburg entry inh: inconclusive

Results for COc1ccc(Cl)cc1NC(=O)CN(C)C(=O)C1CC(=O)N(Cc2ccc(C)cc2)C1 (configuration not stated) ?
HCV inhibitor: 32µM; FMDV inh: inactive; Lassa entry inh: inactive; Marburg entry inh: inactive

What do the screens show for `CCSC1(SCC)N=C(N)C2(C#N)C(c3ccc(OC)c(OC)c3OC)C12C#N` (configuration not stated)?
HCV inhibitor: 8.91µM; FMDV inh: 25.1µM; Shiga inhibitor: inactive; Lassa entry inh: inconclusive; CHX counter: inactive; Marburg entry inh: inconclusive

What do the screens show for `O=C(Nc1ccc(NC(=O)C2CCCCC2)nc1)c1ccccn1`?
HCV inhibitor: inactive; FMDV inh: inactive; Shiga inhibitor: 81; Lassa entry inh: inconclusive; CHX counter: 44; Marburg entry inh: inconclusive

What do the screens show for `CCOc1ccc(/C=C2/SC(=O)NC2=S)cc1`?
HCV inhibitor: inactive; FMDV inh: inactive; Shiga inhibitor: 46; Lassa entry inh: inconclusive; CHX counter: 35; Marburg entry inh: inconclusive

How did COc1ccc(CCNC(=O)c2ccccc2NC(=O)C2=C(C)OCCS2)c(OC)c1 do in these assays?
HCV inhibitor: 10µM; FMDV inh: inactive; Shiga inhibitor: inactive; CHX counter: inactive

What do the screens show for `O=C(NCc1nnc(SCc2ccc(C(F)(F)F)cc2)n1-c1ccccc1)C12CC3CC(CC(C3)C1)C2`?
HCV inhibitor: inconclusive; FMDV inh: inconclusive; Shiga inhibitor: inactive; Lassa entry inh: inconclusive; CHX counter: inactive; Marburg entry inh: 11.2µM

Results for COc1ccccc1CNC(=O)[C@H](C)NC(=O)C1CCN(C(=O)[C@H](CCSC)NC(=O)OC(C)(C)C)CC1 ?
HCV inhibitor: inactive; FMDV inh: inactive; Shiga inhibitor: inactive; CHX counter: inactive

How did CCOC(=O)c1ccc(NCCOC)c([N+](=O)[O-])c1 do in these assays?
HCV inhibitor: inactive; FMDV inh: inactive; Shiga inhibitor: 88.0; Lassa entry inh: inconclusive; CHX counter: 40.0; Marburg entry inh: inconclusive

Results for O=C(NC(=S)Nc1ccc(Br)cc1)C1CCCCC1 ?
HCV inhibitor: inactive; FMDV inh: inactive; Shiga inhibitor: inactive; CHX counter: inactive

Results for Cc1cccc(-c2nnc(N)s2)c1 ?
HCV inhibitor: inactive; FMDV inh: inactive; Shiga inhibitor: inactive; Lassa entry inh: inactive; CHX counter: inactive; Marburg entry inh: inactive

How did O=[N+]([O-])c1cccnc1N1CCC(c2cc(-c3ccc(Cl)cc3Cl)n[nH]2)CC1 do in these assays?
HCV inhibitor: 22µM; FMDV inh: inactive; Shiga inhibitor: inactive; Lassa entry inh: inconclusive; CHX counter: inactive; Marburg entry inh: inconclusive

How did CCOC(=O)c1c(C)nc(-c2ccccc2)nc1NC(=O)CC do in these assays?
HCV inhibitor: inactive; FMDV inh: inactive; Shiga inhibitor: 70.3; Lassa entry inh: inactive; CHX counter: 24.1; Marburg entry inh: inconclusive

How did CCOC(=O)N1CCC(NC(=O)c2ccc3c(c2)N(Cc2ccc(C)cc2)CCS3)CC1 do in these assays?
HCV inhibitor: inactive; FMDV inh: inactive; Shiga inhibitor: inactive; CHX counter: inactive; Marburg entry inh: inactive

How did COc1cc(SC)ccc1C(=O)Nc1nc2ccccc2[nH]1 do in these assays?
HCV inhibitor: inactive; FMDV inh: 0.035µM; Shiga inhibitor: inactive; Lassa entry inh: inconclusive; CHX counter: inactive; Marburg entry inh: inconclusive

What do the screens show for `Cc1cc(Br)c2c(c1)/C(=C/C(=O)c1cccs1)C(=O)N2`?
HCV inhibitor: inconclusive; FMDV inh: inconclusive; Shiga inhibitor: inactive; Lassa entry inh: inactive; CHX counter: inactive; Marburg entry inh: inconclusive

How did CCOC(=O)C1(Cc2cccc(OC)c2)CCN(Cc2ccccc2)CC1 do in these assays?
HCV inhibitor: inconclusive; FMDV inh: inconclusive; Shiga inhibitor: inactive; Lassa entry inh: inconclusive; CHX counter: inactive; Marburg entry inh: inconclusive

How did CN(c1ccccc1)c1nc(N)c([N+](=O)[O-])c(Nc2ccc(F)cc2)n1 do in these assays?
HCV inhibitor: inconclusive; FMDV inh: inactive; Shiga inhibitor: inactive; CHX counter: inactive

Results for O=C(Nc1ccc(NC(=O)C2CC2)nc1)c1ccco1 ?
HCV inhibitor: inactive; FMDV inh: inactive; Shiga inhibitor: 60; Lassa entry inh: inconclusive; CHX counter: 24; Marburg entry inh: inconclusive

How did O=C(Cn1c(-c2cccs2)cc2ccccc21)NCCCN1CCN(c2cccc(Cl)c2)CC1 do in these assays?
FMDV inh: inactive; Lassa entry inh: inactive

What do the screens show for `Cn1c(=O)[nH]c(=O)c2c1nc(N1CCOCC1)n2CCSc1nnnn1-c1ccccc1`?
HCV inhibitor: inactive; FMDV inh: inactive; Shiga inhibitor: inactive; CHX counter: inactive

Results for COc1ccc(Cl)cc1NC(=O)CN(C)C1CCCCC1 ?
HCV inhibitor: inconclusive; FMDV inh: inactive; Shiga inhibitor: inactive; Lassa entry inh: inactive; CHX counter: inactive; Marburg entry inh: inconclusive
